The whole screen tested about 290,000 compounds, of which about 3,000 (1%) were called active. This is one part of a sample in which actives are shown more often than they occur. Rule as the data show it: active = inhibition mostly above about 36% (no sharp cut-off); inactive = mostly below about 34%.
Assay: NOD1 signaling inhibitors, primary screen, cell-based, luminescence, uHTS (AID 1578);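 also: HEK-293T reporter cells stimulated with the NOD1 agonist gamma-tri-DAP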
Conditions: NOD1-driven NF-kB luciferase reporter cells, at 4 µM, stronger effect = higher value

**Q.** Which inhibition does the source give for `Cc1cccc(NC(=O)Nc2cccc(C#N)c2)n1` here?
**A.** The inhibition was -17.2% (inactive).

**Q.** For `COC(=O)C1CCN(Cc2cn(-c3ccccc3)nc2-c2ccc3c(c2)OCO3)CC1`, which inhibition is on record?
**A.** Its inhibition is -55.9% (inactive).

**Q.** Which inhibition does the source give for `O=C(COC(=O)c1cncc(Br)c1)NCCC1=CCCCC1` here?
**A.** Its inhibition is -8.5% (inactive).

**Q.** For `C=CCn1cnc2c(nnn2-c2ccc(C)c(C)c2)c1=O`, which inhibition is on record?
**A.** Its inhibition is -34.3% (inactive).

**Q.** With `CCc1ccc(NC(=O)CCCN2C(=S)NC(C)(C)CC2C)cc1` (configuration not stated) as the molecule, how does the inhibition read?
**A.** The inhibition was -30.4% (inactive).

**Q.** For `O=C(Nc1nc2ccccc2[nH]1)c1cc2ccccc2o1`, which inhibition is on record?
**A.** Its inhibition is 73.5% (active).

**Q.** For `O=c1[nH]c(C2CCN(S(=O)(=O)c3ccc(C(F)(F)F)cc3)CC2)nc2c1nnn2Cc1ccccc1`, which inhibition is on record?
**A.** The inhibition was -8.3% (inactive).

**Q.** For `Cc1cc(NC(=O)CSc2cn(CCNC(=O)c3ccccc3)c3ccccc23)no1`, which inhibition is on record?
**A.** The inhibition was 11.3% (inactive).

**Q.** Which inhibition does the source give for `CC(C)(C)c1ccc(Oc2ccc(N)cn2)cc1` here?
**A.** The inhibition was 65.9% (active).

**Q.** Which inhibition does the source give for `CCc1cccc(C)c1NC(=O)C(c1ccccc1)N1CCC1=O` (configuration not stated) here?
**A.** Its inhibition is -22.7% (inactive).

**Q.** For `CCOc1ccc(NC(=O)Nc2cccn(Cc3ccccc3)c2=O)cc1`, which inhibition is on record?
**A.** The inhibition was 44.3% (active).

**Q.** Which inhibition does the source give for `O=[N+]([O-])c1ccc(O)c(-c2nc(-c3ccccc3)c(-c3cccs3)[nH]2)c1` here?
**A.** Its inhibition is 80.7% (active).

**Q.** Which inhibition does the source give for `O=C(Nc1ccccc1)C1=C[C@H](c2csc3ccccc23)C[C@H](OCc2ccc(CO)cc2)O1` here?
**A.** Its inhibition is -4.6% (inactive).

**Q.** With `S=C(Nc1ccccc1)N1CCN(c2ccccn2)CC1` as the molecule, how does the inhibition read?
**A.** The inhibition was -29.8% (inactive).

**Q.** For `CCN(CC)C(=O)CSC(Nc1ccc(F)cc1)=C(C#N)C#N`, which inhibition is on record?
**A.** Its inhibition is 4.2% (inactive).

**Q.** For `CN(C)CCCN(Cc1ccccc1)C(=S)NCc1ccccc1`, which inhibition is on record?
**A.** The inhibition was -3.5% (inactive).

**Q.** Which inhibition does the source give for `COc1ccccc1/C=C/C(=O)/C=C/c1ccccc1O` here?
**A.** Its inhibition is 94.3% (active).

**Q.** Which inhibition does the source give for `CCN(CC)S(=O)(=O)c1ccc(C(=O)NCCCn2ccnc2)cc1` here?
**A.** The inhibition was -65.6% (inactive).

**Q.** Which inhibition does the source give for `O=C(CCl)c1ccc2c(c1)CCN2C(=O)C1CCCCC1` here?
**A.** Its inhibition is 13% (inactive).

**Q.** For `CCOP(=O)(OCC)/C(=N/OC(=O)c1ccccc1C)C(N)=O`, which inhibition is on record?
**A.** Its inhibition is -58.9% (inactive).

**Q.** Which inhibition does the source give for `Cc1ccccc1NC(=O)COC(=O)C1(C)CC1(Cl)Cl` (configuration not stated) here?
**A.** The inhibition was -11.4% (inactive).

**Q.** For `Cc1ccc(/C=N/N(C)C2=NS(=O)(=O)c3ccccc32)cc1`, which inhibition is on record?
**A.** Its inhibition is 5% (inactive).

**Q.** For `O=C(O)CCn1cc(/C=C/C(=O)c2ccc(Cl)cc2)c(-c2ccc(Br)cc2)n1`, which inhibition is on record?
**A.** The inhibition was 52.9% (inactive).

**Q.** With `CC(=O)N1N=C(c2ccco2)CC1c1cccs1` (configuration not stated) as the molecule, how does the inhibition read?
**A.** Its inhibition is -6.4% (inactive).

**Q.** For `O=S(=O)(c1ccccc1)c1ncc(C(F)(F)F)cc1Cl`, which inhibition is on record?
**A.** The inhibition was 50.2% (active).

**Q.** Which inhibition does the source give for `O=C(Cn1ncc(Cl)c(Cl)c1=O)N1CCN(Cc2ccccc2)CC1` here?
**A.** Its inhibition is 84.9% (active).

**Q.** With `O=C(NCc1ccc2c(c1)OCO2)c1nc(S(=O)(=O)Cc2ccccc2)ncc1Cl` as the molecule, how does the inhibition read?
**A.** The inhibition was 16.2% (inactive).

**Q.** Which inhibition does the source give for `C/C(COc1ccccc1)=N\NC(=O)c1nnn(-c2nonc2N)c1CSc1ccccc1` here?
**A.** The inhibition was -2.2% (inactive).

**Q.** Which inhibition does the source give for `Cc1cc(C(=O)NCC2COc3ccccc3O2)c2ccccc2n1` (configuration not stated) here?
**A.** The inhibition was -14.4% (inactive).

**Q.** With `Cc1[nH]oc(=O)c1N=Nc1c(Cl)cccc1Cl` as the molecule, how does the inhibition read?
**A.** Its inhibition is -17% (inactive).

**Q.** For `CCCCNc1c([N+](=O)[O-])c(=O)n(C)c2ccccc12`, which inhibition is on record?
**A.** The inhibition was -21.6% (inactive).

**Q.** With `O=C1OCCC1Sc1nnc(-c2ccc3c(c2)OCO3)o1` (configuration not stated) as the molecule, how does the inhibition read?
**A.** Its inhibition is -4.4% (inactive).

**Q.** For `COc1ccccc1-n1cnc2sc(-c3ccccc3)cc2c1=O`, which inhibition is on record?
**A.** The inhibition was 30.1% (inactive).

**Q.** For `CC(=O)Nc1cc(ON=C(C)C)cc([N+](=O)[O-])c1`, which inhibition is on record?
**A.** The inhibition was -34.9% (inactive).

**Q.** With `CC1=CC(=O)C(C(C)C)=C/C1=N/OS(=O)(=O)c1ccccc1` as the molecule, how does the inhibition read?
**A.** The inhibition was -5.3% (inactive).

**Q.** For `CC(C)c1ccc(/C=N/NC(=O)CC(=O)NCc2ccccc2)cc1`, which inhibition is on record?
**A.** The inhibition was -41.2% (inactive).

**Q.** With `CC1CC(C)(C)Nc2ccc(N=O)cc21` (configuration not stated) as the molecule, how does the inhibition read?
**A.** Its inhibition is 41.9% (active).

**Q.** Which inhibition does the source give for `O=c1cnc2ccccc2n1Cc1ccccc1C(F)(F)F` here?
**A.** Its inhibition is -40.7% (inactive).

**Q.** For `O=C(O)CCCN1C(=O)/C(=C\c2ccco2)SC1=S`, which inhibition is on record?
**A.** Its inhibition is -3.5% (inactive).

**Q.** Which inhibition does the source give for `Cc1cccc(N2CCN(c3nc4nonc4nc3N3CCSCC3)CC2)n1` here?
**A.** The inhibition was -22.4% (inactive).

**Q.** With `COc1cccc2sc(Nc3nnc(-c4cccs4)o3)nc12` as the molecule, how does the inhibition read?
**A.** The inhibition was 84.7% (active).

**Q.** With `Cc1ccc(S(=O)(=O)N(CC(=O)N/N=C/c2cccc(C)c2)c2cccc3cccnc23)cc1` as the molecule, how does the inhibition read?
**A.** Its inhibition is -9% (inactive).

**Q.** For `O=C(Cn1cnc2ccccc2c1=O)Nc1cccc(S(=O)(=O)N2CCCCC2)c1`, which inhibition is on record?
**A.** The inhibition was 3.7% (inactive).

**Q.** With `O=C(NC(CC(=O)N1CCN(c2ccc([N+](=O)[O-])cc2)CC1)c1ccccc1)c1ccccc1Cl` (configuration not stated) as the molecule, how does the inhibition read?
**A.** The inhibition was -5.6% (inactive).

**Q.** With `COc1cccc(C(=O)NCCCNC(=O)c2ccco2)c1` as the molecule, how does the inhibition read?
**A.** The inhibition was 9.1% (inactive).

**Q.** Which inhibition does the source give for `Clc1ccc(OCc2nn[nH]n2)cc1` here?
**A.** Its inhibition is 4.7% (inactive).

**Q.** Which inhibition does the source give for `CNc1ccc(Cl)nn1` here?
**A.** Its inhibition is -42.7% (inactive).

**Q.** Which inhibition does the source give for `CCN(CC)Cc1c(C(=O)N/N=C/c2ccc(OCc3ccccc3C)cc2)nnn1-c1nonc1N` here?
**A.** The inhibition was -6.7% (inactive).

**Q.** Which inhibition does the source give for `CCN(CC)CCNC(=O)CS(=O)Cc1nc(-c2ccc(C)cc2)oc1C` (configuration not stated) here?
**A.** The inhibition was 13.6% (inactive).

**Q.** Which inhibition does the source give for `COc1cc2c3nnc(-c4ccc(F)cc4)c-3cn(Cc3ccc(F)cc3)c2cc1OC` here?
**A.** Its inhibition is 108% (active).

**Q.** Which inhibition does the source give for `CN(C)CCN(C(=O)c1ccc(N2C(=O)CCC2=O)cc1)c1nc2cc3c(cc2s1)OCO3` here?
**A.** The inhibition was -20.4% (inactive).

**Q.** Which inhibition does the source give for `Cc1ccc(CN(C)C(=O)CCc2c[nH]c3ccccc23)o1` here?
**A.** The inhibition was -18.4% (inactive).

**Q.** Which inhibition does the source give for `COc1cccc(-c2nc(-c3ccccc3)no2)c1` here?
**A.** The inhibition was -49.3% (inactive).

**Q.** With `O=C(Nc1ccccc1)Nc1nc(-c2ccccc2)cs1` as the molecule, how does the inhibition read?
**A.** The inhibition was -13.8% (inactive).

**Q.** Which inhibition does the source give for `COC(=O)c1ccc(CSc2cc(C)c3cc(C)cc(C)c3n2)o1` here?
**A.** The inhibition was 48.3% (active).

**Q.** With `COc1cccc(C2Nc3ccccc3NC3=C2C(=O)CC(C)(C)C3)c1OC` (configuration not stated) as the molecule, how does the inhibition read?
**A.** The inhibition was -8.8% (inactive).

**Q.** For `O=C(CN1CC[n+]2c(-c3ccccc3)csc21)c1ccc(Br)cc1`, which inhibition is on record?
**A.** The inhibition was -9.1% (inactive).

**Q.** Which inhibition does the source give for `NC(=O)C1CCN(Cc2ccc(OCc3ccccc3)cc2)CC1` here?
**A.** The inhibition was -29.8% (inactive).

**Q.** With `Cc1ccsc1C(=O)OCc1csc(-c2ccccc2)n1` as the molecule, how does the inhibition read?
**A.** Its inhibition is -65.5% (inactive).

**Q.** Which inhibition does the source give for `CC(=O)c1c(-c2ccccc2)[nH]c2ccccc12` here?
**A.** Its inhibition is 5.8% (inactive).

**Q.** Which inhibition does the source give for `Oc1c(Br)cc(Br)cc1C=Nc1ccc2[nH]ncc2c1` here?
**A.** The inhibition was 8.5% (inactive).

**Q.** Which inhibition does the source give for `COC(=O)c1cn(-c2ccccc2)nc1-c1ccc(OC)cc1` here?
**A.** The inhibition was 47.5% (active).

**Q.** For `N#CC(c1nc2ccccc2nc1OCCO)S(=O)(=O)c1ccccc1` (configuration not stated), which inhibition is on record?
**A.** The inhibition was -3.6% (inactive).

**Q.** For `O=C(Nc1cccc(C(=O)O)c1)Nc1ccc2c(c1)OCO2`, which inhibition is on record?
**A.** Its inhibition is 74.1% (active).

**Q.** For `COc1ccc(N2C(=O)c3ccc(C(=O)Nc4cc(OC)ccc4OC)cc3C2=O)cc1`, which inhibition is on record?
**A.** The inhibition was -3.6% (inactive).

**Q.** With `COc1ccc(CNC(=O)c2csc(Cc3ccc(Cl)cc3)n2)cc1` as the molecule, how does the inhibition read?
**A.** The inhibition was 25.6% (inactive).

**Q.** Which inhibition does the source give for `CC(=O)Nc1cc2ccccc2oc1=O` here?
**A.** Its inhibition is -32.2% (inactive).
